# Data reported in the supplement of paper PMC4466140.
# Experiments:
# Experiment in all cases: SPOT peptide array binding signal intensity (averaged, normalized) (arbitrary units (background-subtracted, floor 0; scale differs between SH3 domains)); higher = stronger binding of the SH3 domain to the peptide
# [1] = biological target: AgAbp1
# Method in brief: (§1)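 GST-fused SH3 domains from four yeast species were expressed in E. coli BL21(DE3), purified on glutathione Sepharose and incubated at 10 μg/ml overnight at 4°C in TBS-based blocking buffer on cellulose membranes carrying synthetic 15-mer peptides, with cysteines replaced by serines. Bound protein was detected with anti-GST antibody, an HRP anti-mouse secondary and luminol, then imaged and quantified with Genespotter. Binding signal is the normalized, background-subtracted spot intensity averaged over replicates, in arbitrary units that differ between domains.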
# [2] = biological target: AgBbc1
# Method in brief: as §1
# [3] = biological target: AgBem1-D1
# Method in brief: as §1
# [4] = biological target: AgBzz1-D1
# Method in brief: as §1
# [5] = biological target: AgBzz1-D2
# Method in brief: as §1
# [6] = biological target: AgCyk3
# Method in brief: as §1
# [7] = biological target: AgFus1
# Method in brief: as §1
# [8] = biological target: AgHof1
# Method in brief: as §1
# [9] = biological target: AgHse1
# Method in brief: as §1
# [10] = biological target: AgLsb1
# Method in brief: as §1
# [11] = biological target: AgLsb4
# Method in brief: as §1
# [12] = biological target: AgMyo5
# Method in brief: as §1
# [13] = biological target: AgNbp2
# Method in brief: as §1
# [14] = biological target: AgRvs167
# Method in brief: as §1
# [15] = biological target: AgSho1
# Method in brief: as §1
# [16] = biological target: AgSla1-D1-D2
# Method in brief: as §1
# [17] = biological target: AgSla1-D3
# Method in brief: as §1
# [18] = biological target: CaAbp1-D1
# Method in brief: as §1
# [19] = biological target: CaAbp1-D2
# Method in brief: as §1
# [20] = biological target: CaBbc1
# Method in brief: as §1
# [21] = biological target: CaBem1-D1
# Method in brief: as §1
# [22] = biological target: CaBzz1-D1
# Method in brief: as §1
# [23] = biological target: CaBzz1-D2
# Method in brief: as §1
# [24] = biological target: CaCyk3
# Method in brief: as §1
# [25] = biological target: CaFus1
# Method in brief: as §1
# [26] = biological target: CaHof1
# Method in brief: as §1
# [27] = biological target: CaHse1
# Method in brief: as §1
# [28] = biological target: CaLsb1
# Method in brief: as §1
# [29] = biological target: CaLsb4
# Method in brief: as §1
# [30] = biological target: CaMyo5
# Method in brief: as §1
# [31] = biological target: CaNbp2
# Method in brief: as §1
# [32] = biological target: CaRvs167
# Method in brief: as §1
# [33] = biological target: CaRvs167-3
# Method in brief: as §1
# [34] = biological target: CaSho1
# Method in brief: as §1
# [35] = biological target: CaSla1-D1-D2
# Method in brief: as §1
# [36] = biological target: CaSla1-D3
# Method in brief: as §1
# [37] = biological target: ScAbp1
# Method in brief: as §1
# [38] = biological target: ScBbc1
# Method in brief: as §1
# [39] = biological target: ScBem1-D1
# Method in brief: as §1
# [40] = biological target: ScBzz1-D1
# Method in brief: as §1
# [41] = biological target: ScBzz1-D2
# Method in brief: as §1
# [42] = biological target: ScCyk3
# Method in brief: as §1
# [43] = biological target: ScFus1
# Method in brief: as §1
# [44] = biological target: ScHof1
# Method in brief: as §1
# [45] = biological target: ScHse1
# Method in brief: as §1
# [46] = biological target: ScLsb1
# Method in brief: as §1
# [47] = biological target: ScLsb2
# Method in brief: as §1
# [48] = biological target: ScLsb3
# Method in brief: as §1
# [49] = biological target: ScLsb4
# Method in brief: as §1
# [50] = biological target: ScMyo3
# Method in brief: as §1
# [51] = biological target: ScMyo5
# Method in brief: as §1
# [52] = biological target: ScNbp2
# Method in brief: as §1
# [53] = biological target: ScPex13
# Method in brief: as §1
# [54] = biological target: ScRvs167
# Method in brief: as §1
# [55] = biological target: ScSho1
# Method in brief: as §1
# [56] = biological target: ScSla1-D1-D2
# Method in brief: as §1
# [57] = biological target: ScSla1-D3
# Method in brief: as §1
# [58] = biological target: SpAbp1-D1
# Method in brief: as §1
# [59] = biological target: SpBbc1
# Method in brief: as §1
# [60] = biological target: SpBzz1-D1
# Method in brief: as §1
# [61] = biological target: SpBzz1-D2
# Method in brief: as §1
# [62] = biological target: SpCyk3
# Method in brief: as §1
# [63] = biological target: SpHof1
# Method in brief: as §1
# [64] = biological target: SpHof1-2
# Method in brief: as §1
# [65] = biological target: SpHof1-3
# Method in brief: as §1
# [66] = biological target: SpHse1
# Method in brief: as §1
# [67] = biological target: SpLsb1
# Method in brief: as §1
# [68] = biological target: SpLsb4
# Method in brief: as §1
# [69] = biological target: SpMyo1
# Method in brief: as §1
# [70] = biological target: SpNbp2
# Method in brief: as §1
# [71] = biological target: SpPex13
# Method in brief: as §1
# [72] = biological target: SpRvs167
# Method in brief: as §1
# [73] = biological target: SpSla1-D1-D2
# Method in brief: as §1
# [74] = biological target: SpSla1-D3
# Method in brief: as §1
binder,measurement,setting,value
EEEEEHPPLPARRKS,SPOT peptide array binding signal intensity,[1],≤ 0
same,SPOT peptide array binding signal intensity,[2],23.2
same,SPOT peptide array binding signal intensity,[3],≤ 0
same,SPOT peptide array binding signal intensity,[4],9
same,SPOT peptide array binding signal intensity,[5],27.5
same,SPOT peptide array binding signal intensity,[6],≤ 0
same,SPOT peptide array binding signal intensity,[7],≤ 0
same,SPOT peptide array binding signal intensity,[8],3
same,SPOT peptide array binding signal intensity,[9],3.5
same,SPOT peptide array binding signal intensity,[10],20.5
same,SPOT peptide array binding signal intensity,[11],7880
same,SPOT peptide array binding signal intensity,[12],0.5
same,SPOT peptide array binding signal intensity,[13],≤ 0
same,SPOT peptide array binding signal intensity,[14],61
same,SPOT peptide array binding signal intensity,[15],8
same,SPOT peptide array binding signal intensity,[16],4.5
same,SPOT peptide array binding signal intensity,[17],≤ 0
same,SPOT peptide array binding signal intensity,[18],8.5
same,SPOT peptide array binding signal intensity,[19],≤ 0
same,SPOT peptide array binding signal intensity,[20],50.5
same,SPOT peptide array binding signal intensity,[21],≤ 0
same,SPOT peptide array binding signal intensity,[22],≤ 0
same,SPOT peptide array binding signal intensity,[23],≤ 0
same,SPOT peptide array binding signal intensity,[24],≤ 0
same,SPOT peptide array binding signal intensity,[25],9.5
same,SPOT peptide array binding signal intensity,[26],8.5
same,SPOT peptide array binding signal intensity,[27],13
same,SPOT peptide array binding signal intensity,[28],10.8
same,SPOT peptide array binding signal intensity,[29],5520
same,SPOT peptide array binding signal intensity,[30],1.75
same,SPOT peptide array binding signal intensity,[31],≤ 0
same,SPOT peptide array binding signal intensity,[32],408
same,SPOT peptide array binding signal intensity,[33],6.5
same,SPOT peptide array binding signal intensity,[34],≤ 0
same,SPOT peptide array binding signal intensity,[35],≤ 0
same,SPOT peptide array binding signal intensity,[36],≤ 0
same,SPOT peptide array binding signal intensity,[37],≤ 0
same,SPOT peptide array binding signal intensity,[38],6.25
same,SPOT peptide array binding signal intensity,[39],0.5
same,SPOT peptide array binding signal intensity,[40],16
same,SPOT peptide array binding signal intensity,[41],27.5
same,SPOT peptide array binding signal intensity,[42],≤ 0
same,SPOT peptide array binding signal intensity,[43],4
same,SPOT peptide array binding signal intensity,[44],4.25
same,SPOT peptide array binding signal intensity,[45],≤ 0
same,SPOT peptide array binding signal intensity,[46],444
same,SPOT peptide array binding signal intensity,[47],17
same,SPOT peptide array binding signal intensity,[48],9930
same,SPOT peptide array binding signal intensity,[49],3690
same,SPOT peptide array binding signal intensity,[50],≤ 0
same,SPOT peptide array binding signal intensity,[51],≤ 0
same,SPOT peptide array binding signal intensity,[52],≤ 0
same,SPOT peptide array binding signal intensity,[53],656
same,SPOT peptide array binding signal intensity,[54],1940
same,SPOT peptide array binding signal intensity,[55],≤ 0
same,SPOT peptide array binding signal intensity,[56],102
same,SPOT peptide array binding signal intensity,[57],≤ 0
same,SPOT peptide array binding signal intensity,[58],≤ 0
same,SPOT peptide array binding signal intensity,[59],1.5
same,SPOT peptide array binding signal intensity,[60],17
same,SPOT peptide array binding signal intensity,[61],2
same,SPOT peptide array binding signal intensity,[62],≤ 0
same,SPOT peptide array binding signal intensity,[63],0.5
same,SPOT peptide array binding signal intensity,[64],1
same,SPOT peptide array binding signal intensity,[65],1
same,SPOT peptide array binding signal intensity,[66],1
same,SPOT peptide array binding signal intensity,[67],10
same,SPOT peptide array binding signal intensity,[68],7640
same,SPOT peptide array binding signal intensity,[69],≤ 0
same,SPOT peptide array binding signal intensity,[70],3.5
same,SPOT peptide array binding signal intensity,[71],≤ 0
same,SPOT peptide array binding signal intensity,[72],1510
same,SPOT peptide array binding signal intensity,[73],≤ 0
same,SPOT peptide array binding signal intensity,[74],5
